# Source: PubChem BioAssay (NCATS)
# Records with an inconclusive call do not appear. Where a call stands in place of a potency, no number is given. Calls of active or inactive are those of the source. The call rests on the fitted dose curve; in most records, active means well fitted inhibition curve with a large enough effect; inconclusive means small, poorly fitted or top-dose-only effect; inactive means no such curve, though single readings can be large or run the other way.
# How the values were obtained:
# [1] = system: Zika virus NS2B-NS3 protease (linked construct); test: Primary screen NINDS Rhodamine qHTS for Zika virus inhibitors (AID 1347160); further: nearly all actives have a fitted effect of over 55% in size
# In short: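 Kinetic fluorescence (Ex 480 nm, Em 540 nm) over 15 min with 1.5 microM Rhodamine110 peptide and 25 nM linked protease.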
# [2] = qHTS to identify inhibitors of the type 1 interferon - major histocompatibility complex class I in skeletal muscle: primary screen against the NCATS Mechanism Interrogation Plate v5.0 (MIPE) Libary (AID 1347411); further: nearly all actives have a fitted effect of over 65% in size
# In short: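 Luminescence from HiBiT-tagged endogenous HLA-B*08:01 served as the MHC class I read-out. CRISPR-engineered C25cl48 human myoblasts received 4.0 ng/ml IFN-beta plus compound for 24 hrs, with an 11-point, 1:3 series topping at 46 uM final.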
# [3] = system: Zika virus NS2B-NS3 protease (unlinked complex); test: Primary screen GU Rhodamine qHTS for Zika virus inhibitors: Unlinked NS2B-NS3 protease assay (AID 1347159); further: nearly all actives have a fitted effect of over 60% in size
# In short: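 A qHTS format was used, with compound concentrations ranging up to 114 microM. Each compound was preincubated with 25 nM NS2B-NS3 protease, and the substrate was then added at 1.5 microM. Curves were fitted with a 4-parameter Hill model.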
compound,measurement,setting,value
Cc1cnc(-c2cc(N3CCN(C(=O)CCS(C)(=O)=O)CC3)ncc2Cl)c(C)c1,Potency,[1],inactive
same,Potency,[2],inactive
C[C@@]1(C(=O)Nc2ccc(F)nc2)CCCN1c1nc(Nc2cc(C3CC3)[nH]n2)c2cccn2n1,Potency,[1],inactive
Cc1cc(OCCCS(C)(=O)=O)cc(C)c1-c1cccc(COc2ccc3c(c2)OC[C@H]3CC(=O)O)c1,Potency,[2],inactive
O=C1CCCC(=O)C1C(=O)c1ccc(C(F)(F)F)cc1[N+](=O)[O-],Potency,[2],inactive
COc1cccc(OC)c1-c1cc(C(=O)NC2(C(=O)O)C3CC4CC(C3)CC2C4)nn1-c1ccnc2cc(Cl)ccc12 (stereo unspecified),Potency,[2],inactive
CC1=C(C(=O)Nc2cc3cn[nH]c3cc2F)C(c2ccc(C(F)(F)F)cc2)CC(=O)N1 (stereo unspecified),Potency,[3],inactive
same,Potency,[1],inactive
same,Potency,[2],inactive
CCn1c(-c2nonc2N)nc2cncc(CNC3CCNCC3)c21,Potency,[1],inactive
same,Potency,[2],inactive
Cn1c(=O)c(Oc2ccc(F)cc2F)cc2cnc(NC3CCOCC3)nc21,Potency,[2],inactive
C#CCN(C)CC1=Cc2ccccc2Oc2ccccc21,Potency,[2],inactive
Cc1ccc(S(=O)(=O)OCC(=O)Nc2ccc(C(=O)O)c(O)c2)cc1,Potency,[2],inactive
Cn1cc(-c2ccc3nnc(Sc4ccc5ncccc5c4)n3n2)cn1,Potency,[2],inactive
CN1CCN(c2cccc(Nc3nc4c(-c5ccc(S(C)(=O)=O)cc5)cccn4n3)c2)CC1,Potency,[1],inactive
